Test results published in PubChem BioAssay.
“And” between values parts separate entries of the source, which are not always exact repeats. Equal values may be shown once. The source made the active and inactive calls.

How the values were obtained:
[1] = small molecules captured by biotinylated probe aFSTL3 – biochemical, small-molecule microarray, fluorescence 635/667, stem cell growth factor project, primary screen (AID 1064); details: higher = more signal;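 note: measures binding of the biotinylated anti-FSTL3 antibody to printed compounds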
[2] = binders from COS7 lysate, DM2A8 probe, primary screen, torsin A project, cell lysate, small-molecule microarray, fluorescence 635/667 (AID 1065); details: higher = more signal, COS7 lysate expressing mutant human TOR1A
[3] = small molecules captured by biotinylated probe aFGF2 – biochemical, small-molecule microarray, fluorescence 635/667, stem cell growth factor project, primary screen (AID 1067); details: higher = more signal;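 note: measures binding of biotinylated aFGF2 protein to printed compounds on slides; z-score merges feature fluorescence and signal-to-noise across triplicate slides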
[4] = small molecules captured by biotinylated probe aFGF10 – biochemical, small-molecule microarray, fluorescence 635/667, stem cell growth factor project, primary screen (AID 1071); details: higher = more signal;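 note: score merges 667 nm spot intensity and signal to noise from triplicate slides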
[5] = target: Neurogenic locus notch homolog protein 2 (Homo sapiens) (UniProt Q04721); assay: small molecules binding Notch2 protein – biochemical, small-molecule microarray, 635 nm fluorescence, stem cell growth factors, primary screen (AID 1073); details: higher = more signal
Chain of Neurogenic locus notch homolog protein 2 (Homo sapiens) (Q04721 whole entry, looked up, canonical isoform): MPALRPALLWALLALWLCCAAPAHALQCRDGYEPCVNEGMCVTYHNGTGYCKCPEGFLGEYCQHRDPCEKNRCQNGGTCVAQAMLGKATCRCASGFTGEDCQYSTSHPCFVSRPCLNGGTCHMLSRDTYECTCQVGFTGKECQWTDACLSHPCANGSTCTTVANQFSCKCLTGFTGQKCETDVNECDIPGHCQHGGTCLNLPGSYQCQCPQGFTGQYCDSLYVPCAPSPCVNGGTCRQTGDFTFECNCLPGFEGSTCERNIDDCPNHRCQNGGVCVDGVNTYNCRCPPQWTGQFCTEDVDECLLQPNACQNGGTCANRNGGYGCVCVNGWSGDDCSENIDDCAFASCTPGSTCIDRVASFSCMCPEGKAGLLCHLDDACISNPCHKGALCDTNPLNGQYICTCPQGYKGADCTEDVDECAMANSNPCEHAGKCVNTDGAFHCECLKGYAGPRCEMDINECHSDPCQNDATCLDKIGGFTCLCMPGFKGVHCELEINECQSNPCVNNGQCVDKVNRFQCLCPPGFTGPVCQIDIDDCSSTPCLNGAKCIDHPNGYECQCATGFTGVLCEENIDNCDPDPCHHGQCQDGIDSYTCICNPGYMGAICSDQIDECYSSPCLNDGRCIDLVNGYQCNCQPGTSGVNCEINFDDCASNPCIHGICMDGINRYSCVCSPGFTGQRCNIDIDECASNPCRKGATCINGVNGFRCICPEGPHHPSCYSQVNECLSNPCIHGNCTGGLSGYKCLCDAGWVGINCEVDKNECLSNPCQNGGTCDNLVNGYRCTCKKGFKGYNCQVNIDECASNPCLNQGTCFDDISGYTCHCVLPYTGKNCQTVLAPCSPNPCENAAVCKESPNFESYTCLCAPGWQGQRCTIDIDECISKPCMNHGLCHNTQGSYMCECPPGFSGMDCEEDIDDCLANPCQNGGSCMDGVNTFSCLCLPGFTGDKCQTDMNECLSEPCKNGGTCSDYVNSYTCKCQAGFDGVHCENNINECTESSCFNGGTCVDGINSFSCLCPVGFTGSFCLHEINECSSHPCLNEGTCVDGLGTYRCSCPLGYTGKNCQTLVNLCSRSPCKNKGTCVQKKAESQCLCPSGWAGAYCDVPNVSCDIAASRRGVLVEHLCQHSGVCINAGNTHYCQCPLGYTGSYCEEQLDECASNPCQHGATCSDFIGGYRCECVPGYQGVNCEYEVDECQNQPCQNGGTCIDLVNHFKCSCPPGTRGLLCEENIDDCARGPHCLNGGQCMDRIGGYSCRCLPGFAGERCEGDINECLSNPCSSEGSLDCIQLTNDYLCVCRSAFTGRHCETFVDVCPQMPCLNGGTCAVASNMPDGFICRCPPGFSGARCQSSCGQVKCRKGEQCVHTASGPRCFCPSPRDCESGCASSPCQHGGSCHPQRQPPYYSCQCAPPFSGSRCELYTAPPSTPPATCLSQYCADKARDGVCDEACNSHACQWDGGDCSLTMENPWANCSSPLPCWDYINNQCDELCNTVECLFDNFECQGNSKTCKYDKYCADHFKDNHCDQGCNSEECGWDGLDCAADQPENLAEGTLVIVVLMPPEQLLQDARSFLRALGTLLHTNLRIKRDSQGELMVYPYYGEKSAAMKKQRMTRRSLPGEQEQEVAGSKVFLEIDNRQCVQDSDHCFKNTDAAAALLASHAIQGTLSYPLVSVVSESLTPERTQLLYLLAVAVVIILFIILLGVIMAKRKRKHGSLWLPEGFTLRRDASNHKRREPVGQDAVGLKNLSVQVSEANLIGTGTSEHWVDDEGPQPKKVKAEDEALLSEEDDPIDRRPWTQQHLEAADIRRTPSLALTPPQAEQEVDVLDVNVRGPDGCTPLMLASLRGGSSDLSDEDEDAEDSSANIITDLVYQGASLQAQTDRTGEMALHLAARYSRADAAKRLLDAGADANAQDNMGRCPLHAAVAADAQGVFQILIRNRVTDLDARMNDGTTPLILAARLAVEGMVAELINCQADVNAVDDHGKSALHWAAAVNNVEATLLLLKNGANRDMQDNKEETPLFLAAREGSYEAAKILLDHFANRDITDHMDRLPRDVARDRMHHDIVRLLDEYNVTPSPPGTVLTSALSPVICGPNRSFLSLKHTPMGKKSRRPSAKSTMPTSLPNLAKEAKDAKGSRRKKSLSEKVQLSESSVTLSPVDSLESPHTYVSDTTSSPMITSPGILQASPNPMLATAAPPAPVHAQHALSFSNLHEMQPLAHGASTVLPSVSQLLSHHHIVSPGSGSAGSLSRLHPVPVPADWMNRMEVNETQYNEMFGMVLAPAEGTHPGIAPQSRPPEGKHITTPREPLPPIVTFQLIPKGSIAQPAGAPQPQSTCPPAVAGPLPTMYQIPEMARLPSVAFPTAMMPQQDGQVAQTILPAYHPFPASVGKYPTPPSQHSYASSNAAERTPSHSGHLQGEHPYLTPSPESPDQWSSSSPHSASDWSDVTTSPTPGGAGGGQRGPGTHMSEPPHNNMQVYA

[6] = target: Pro-neuregulin-1, membrane-bound isoform (Homo sapiens) (UniProt Q02297); assay: small molecules binding neuregulin-1 protein – biochemical, small-molecule microarray, fluorescence 635/667, psychiatric disease protein project, primary screen (AID 1075); details: NRG1 binding, 635 nm fluorescence, higher = more signal;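 note: score combines 667 nm spot fluorescence with signal to noise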
Chain of Pro-neuregulin-1, membrane-bound isoform (Homo sapiens) (Q02297 whole entry, looked up, the tested form may be a part, canonical isoform): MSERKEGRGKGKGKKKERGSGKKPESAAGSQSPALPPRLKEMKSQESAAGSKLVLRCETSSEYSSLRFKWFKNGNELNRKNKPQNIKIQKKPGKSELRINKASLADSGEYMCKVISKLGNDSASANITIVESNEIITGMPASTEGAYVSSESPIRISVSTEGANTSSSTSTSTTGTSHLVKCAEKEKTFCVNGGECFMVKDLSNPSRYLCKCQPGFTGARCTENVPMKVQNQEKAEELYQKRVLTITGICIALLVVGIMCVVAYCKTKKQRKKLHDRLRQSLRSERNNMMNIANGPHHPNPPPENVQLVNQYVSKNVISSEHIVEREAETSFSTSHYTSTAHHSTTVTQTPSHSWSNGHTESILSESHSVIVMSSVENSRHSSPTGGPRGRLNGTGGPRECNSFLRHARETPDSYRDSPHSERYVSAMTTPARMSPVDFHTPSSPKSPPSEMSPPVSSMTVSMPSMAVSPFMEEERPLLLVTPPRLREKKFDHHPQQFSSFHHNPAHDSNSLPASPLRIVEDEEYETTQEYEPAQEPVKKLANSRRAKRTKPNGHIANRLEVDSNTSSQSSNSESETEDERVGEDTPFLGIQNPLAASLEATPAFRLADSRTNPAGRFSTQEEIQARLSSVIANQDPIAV

[7] = test system: Neuregulin-1 EGF-like domain; assay: small molecules binding NRG1 EGF domain – biochemical, small-molecule microarray, 635 nm fluorescence, primary screen (AID 1081); details: higher = more signal;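 note: binding of the protein to compounds printed on small-molecule microarray slides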
[8] = FRG1 expression reporter modulators in myotubes – cell-based, C2C12 myotubes, firefly/Renilla luciferase, luminescence, FRG1 inhibition for FSHD, primary screen (AID 1084); details: FRG1 promoter luciferase, higher = more signal, called active from +8 up or from −8 down
[9] = small molecules captured by biotinylated probe aFST – biochemical, small-molecule microarray, fluorescence 635/667, stem cell growth factor project, primary screen (AID 1086); details: higher = more signal;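 note: score merges 667 nm fluorescence with signal-to-noise of each printed compound spot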
[10] = binders of probe aHhip on microarray, primary screen, stem cell growth factor project, biochemical, small-molecule microarray, fluorescence 635/667 (AID 1087); details: higher = more signal;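 note: score merges spot fluorescence at 667nm with spot signal to noise ratio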

SMILES	composite z-score [1]	composite z-score [2]	composite z-score [3]	composite z-score [4]	composite z-score [5]	composite z-score [6]	composite z-score [7]	z-score [8]	composite z-score [9]	composite z-score [10]
CO[C@@H]1COC(=O)CC=C[C@H](C)COC(=O)[C@H](C)NC(=O)CC=C[C@H]1C	-0.563	1.75	-0.203	0.126	0.269	-0.557	-0.139	-0.87 (inactive)	-0.118	0.0505
C=CCN(C(=O)C(c1cccs1)N(C(=O)/C=C\C(=O)O)C(C)(C)CO)c1ccc(OC)cc1 (stereo not given)	0.865 and 0.636	-0.709 and 0.408	-0.204 and -0.158	-1.37 and -0.882	-0.907 and -1.48	1.46 and 1.42	1.36 and 0.431	-0.447 (inactive) and 1.44 (inactive)	-0.337 and -0.451	-0.482 and -0.0645
C=CCN(C(=O)C1N(C(C)(C)CO)C(=O)C2C(C(=O)O)C3C=CC21O3)C(C)(C)C (stereo not given)	0.974 and 1.67	-1.54 and -0.705	-0.232 and -0.112	-1.48 and 0.207	-2.19 and -1.87	-0.396 and 0.389	0.154 and 1.46	0.198 (inactive) and -0.0048 (inactive)	-1.37 and -1.24	-0.427 and -0.0994
C=CC[C@@H](O)c1ccc(O)c2ccccc12	0.16 and -0.247	0.571 and 0.234	-0.0422 and -0.0676	0.184 and 0.262	0.116 and 0.328	0.66 and 0.282	1.18 and 1.26	0.0604 (inactive) and 1.27 (inactive)	0.42 and 0.0926	0.72 and -0.0237
C[N+](C)(C)CCCCNC(=O)[C@H]1C[C@H]2C(=O)N[C@@H](CCCC[N+](C)(C)C)C(=O)N2[C@H]1c1ccc(O)cc1	-0.589 and -0.197	2 and 1.03	-0.051 and -0.216	0.889 and 0.379	0.443 and -0.234	0.289 and -0.641	1.38 and 0.394	0.717 (inactive) and 0.376 (inactive)	-0.142 and 0.287	0.21 and -0.134
C[N+](C)(C)CCCCCCNC(=O)[C@H]1C[C@H]2C(=O)N[C@@H](CCCC[N+](C)(C)C)C(=O)N2[C@H]1c1ccc(O)cc1	0.267 and 0.341	0.137 and 0.115	-0.106 and -0.158	0.105 and 0.129	-0.2 and -0.619	-0.0293 and -0.0659	1.07 and 1.41	0.996 (inactive) and -0.0859 (inactive)	-0.15 and -0.508	-0.0994 and 0.2
Cc1ccc(S(=O)(=O)OC[C@@H]2CN3[C@@H](CC[C@@H](C)[C@@H]3c3ccc(Br)cc3)C(=O)O2)cc1	-0.14 and -0.482	0.299 and 0.063	-0.0502 and 0.0062	0.251 and 0.369	0.246 and 0.663	0.311 and 0.0379	0.168 and 1.07	0.472 (inactive) and -0.0959 (inactive)	0.447 and 0.166	0.21 and 0.268
C=CCN1C(=O)[C@]2(O[C@H](CCn3cc(CCO)nn3)[C@@H]([Si](C)(C)c3ccc(OC)cc3)[C@@H]2C)c2cc(N3C(=O)c4cccc5cccc3c45)ccc21	-0.298 and -0.359	1.1 and -0.4	-0.0069 and -0.0563	0.678 and 0.735	0.285 and 0.226	1.19 and 0.465	1.03	-2.77 (inactive) and -2.7 (inactive)	0.115 and -0.305	-0.0618 and 0.157
C=CCN(CCCCC)C(=O)C(c1cccs1)N(C(=O)/C=C\C(=O)O)c1c(Cl)cccc1CO (stereo not given)	0.0175 and 0.264	-0.764 and -0.654	-0.21 and -0.122	-1.57 and -1.12	-2.35 and -1.74	1.12 and -0.954	0.683 and 0.526	-0.383 (inactive) and 0.395 (inactive)	-0.655 and -1.1	-0.128 and -0.323
C[C@@H]1CC[C@H]2C(=O)N3[C@@H](CC[C@@H](C)[C@@H]3c3ccc(-c4ccco4)cc3)C(=O)N2[C@H]1c1ccc(-c2ccco2)cc1	-0.23 and 1.14	0.762 and 1.98	-0.0084 and -0.0668	0.906 and 1.16	0.422 and 1.15	0.992 and 0.667	1.29 and 1.3	-0.248 (inactive) and 0.445 (inactive)	0.443 and 1.26	0.132 and 0.259
C=CCN(Cc1ccccc1)C(=O)C1N(c2c(Cl)cccc2CO)C(=O)C2C(C(=O)O)C3C=CC21O3 (stereo not given)	1.77 and 1.95	-1.28 and -0.799	-0.176 and -0.166	-1.74 and -0.702	-2.4 and -2.37	-1.18 and -0.797	-0.822 and -0.464	-1.05 (inactive) and 1.16 (inactive)	-0.877 and -0.563	-0.418 and -0.137
C#CCCCON=C1C[C@@H](O)[C@@H](O)[C@@H]2[C@@H]3C(=O)N(C4CCCCC4)C(=O)[C@@H]3CC[C@H]12	-0.283	0.145	-0.0423	0.612	0.784	0.717	0.793	-0.298 (inactive)	0.346	-0.0994
C[N+](C)(C)CCCCNC(=O)[C@@H]1C[C@@H]2C(=O)N[C@@H](CCCC[N+](C)(C)C)C(=O)N2[C@@H]1c1cccc(OCCO)c1	-0.0301 and -0.304	2.1 and 2.23	-0.0909 and -0.0573	1.07 and 1.2	0.556 and 0.0462	-0.181 and -0.179	1.07 and 1.16	-0.101 (inactive) and 0.844 (inactive)	0.311 and 0.464	0.463 and -0.0994
C=CCN(CCCC)C(=O)C1N(C(C)(C)CO)C(=O)C2C(C(=O)O)C3C=CC21O3 (stereo not given)	0.501 and 0.858	-0.796 and -1.83	-0.249 and -0.252	-1.94 and -1.01	-1.33 and -1.67	1.06 and -1.21	0.111 and -0.645	1.4 (inactive) and 0.963 (inactive)	-1.12 and -0.587	-0.204 and -0.0645
Cc1cc2c(nc1C)CCCN2CC(C)ON=C[C@@H](C)[C@H](OCc1ccccc1)C(C)C (stereo not given in full)	-0.461	0.478	-0.0724	-0.0706	-0.461	-0.869	-0.868	-0.201 (inactive)	0.374	0.102
COC(=O)c1c2oc(c1C(=O)OC)C(=O)N[C@@H](Cc1ccccc1)Cn1cc(nn1)C1(CCCCC1)NC(=O)N[C@H](CO)CC2	0.345 and -0.428	-0.946 and -0.603	-0.0558 and -0.0752	0.866 and 0.262	0.395 and 0.428	1.23 and 0.0012	1.31 and 0.747	-0.818 (inactive) and -1 (inactive)	0.247 and 0.182	-0.0346 and -0.13
C[C@@H]1CN2[C@@H](CC[C@@H](C)[C@@H]2c2ccc(Br)cc2)C(=O)O1	-0.267 and -0.0033	-0.0199 and 0.174	-0.116 and -0.0583	0.215 and 0.604	0.275 and 0.18	-0.368 and 0.158	-0.704 and -0.829	-0.735 (inactive) and -1.38 (inactive)	-0.145 and 0.0701	-0.0994 and -0.274
CC[C@@H]1C(Sc2ccccc2)C(C(=O)O)[C@H](c2ccc(C)cc2)N1S(=O)(=O)c1ccc(C)cc1 (stereo not given in full)	0.249 and -0.499	0.364 and -0.0981	0.0013 and 0.166	0.579 and 0.288	1.56 and 1.12	1.82 and 1.91	1.39 and 1.2	-3.66 (inactive) and -3.89 (inactive)	0.254 and 1.05	-0.179 and -0.0994
C[N+](C)(C)CCCCNC(=O)[C@H]1C[C@H]2C(=O)N[C@@H](CCCC[N+](C)(C)C)C(=O)N2[C@H]1c1cccc(OCCO)c1	-0.0665 and -0.363	-0.422 and 1.12	-0.0744 and -0.149	1.24 and 0.967	-0.0613 and 0.622	1.24 and 0.211	0.973 and 1.38	-0.194 (inactive) and -0.269 (inactive)	0.613 and 0.743	0.142 and -0.41
CC(C)N1CC=CC23O[C@@H]4C=CCCOC(=O)C4[C@H]2C(=O)N(C(C)CO)[C@@H]3C1=O (stereo not given in full)	0.886 and 0.781	0.543 and -0.0534	-0.158 and -0.116	-1.39 and -0.751	-0.0092 and -0.882	2.21 and -0.35	0.958 and 0.694	-0.746 (inactive) and 0.0086 (inactive)	-0.828 and -0.509	-0.178 and 0.0176
CCOC(=O)[C@H](Cc1ccccc1)NC(=O)CCC1CC(OC(=O)NCc2cccc3ccccc23)CC2(CCCC(COC(=O)NCCCN3CCCC3=O)O2)O1 (stereo not given in full)	-0.511	0.221	-0.107	0.122	1.1	0.412	0.783	-0.81 (inactive)	0.249	-0.0994
CCOC(=O)[C@@H]1CC=C2CC1C(=O)N1CCC[C@@H]1[C@H]2O[Si](C)(C)C(C)(C)C (stereo not given in full)	-0.116 and -0.386	-0.323 and -0.427	-0.157 and -0.282	-0.833 and -1.22	-1.16 and -1.46	-0.653 and -0.709	-1.69 and -0.727	0.678 (inactive) and -1.08 (inactive)	-0.0907 and -1.25	-0.0994 and -0.252
C=CCN(CCCC)C(=O)C(c1cccs1)N(CCOCCO)C(=O)/C=C\C(=O)O (stereo not given)	0.673 and -0.0069	0.878 and 0.902	-0.208 and -0.23	-1.36 and 0.428	-1.8 and -0.746	1.34 and 0.823	0.903 and 0.941	-1.65 (inactive) and -0.784 (inactive)	-0.496 and -0.114	-0.134 and -0.236
C=CCN(C(=O)C1N(CCOCCO)C(=O)C2C(C(=O)O)C3C=CC21O3)C(C)(C)C (stereo not given)	0.977 and 0.412	-0.768 and -0.863	-0.25 and -0.262	-1.82 and -1.11	-2.44 and -1.36	-0.774 and -0.717	-0.643 and -0.383	0.97 (inactive) and -0.383 (inactive)	-1.09 and -1.91	-0.175 and 0.0156
COC(=O)[C@@]1(Cc2ccc(OC)cc2)[C@H]2c3cc(C(=O)N(C)C)n(Cc4ccc(O)c(OC)c4)c3C[C@H]2CN1C(=O)c1ccccc1	0.332 and 0.233	0.703 and 0.13	-0.169 and 0.176	0.123 and 1.17	1.64 and 1.68	2.15 and 1.85	1.32 and 1.22	2.53 (inactive) and -0.466 (inactive)	0.808 and 1.15	0.329 and 0.483
CCOC(=O)c1ccc(NC(=O)O[C@H]2[C@H](OC(=O)Nc3ccccc3)[C@H](OC(=O)Nc3ccccc3)[C@@H](OC)O[C@@H]2CO)cc1	0.496 and 0.0126	1.19 and 1.58	0.171 and 0.0495	1.2 and 0.986	1.44 and 0.73	1.68 and 1.8	1.3 and 1.35	0.822 (inactive) and -1.03 (inactive)	1.18 and 0.937	-0.24 and -0.141
C[C@@H](ON=C1[C@H]2CCn3c(=O)n(-c4ccccc4)c(=O)n3[C@H]2[C@H](O)[C@@H]2O[C@H]12)c1cn([C@H](CO)Cc2ccccc2)nn1	-0.289	0.316	-0.113	0.449	0.308	0.11	0.536	0.887 (inactive)	0.0701	-0.64
COC(=O)C1=C(C)N(Cc2ccccc2)C2=C(C(C)=O)[C@H](c3ccccc3)[C@@](O)(C(=O)OC)C(=O)N2[C@@H]1c1ccccc1	-0.449 and -0.481	0.468 and -0.61	-0.129 and -0.139	0.778 and -0.338	0.691 and 0.083	0.595 and -0.445	1.18 and -1.44	-2.61 (inactive) and -1.77 (inactive)	0.277 and -0.201	0.0515 and -0.281
